The campaign covered roughly 340,000 compounds. About 800 (0.24%) were called active.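 Rule for the calls: active = activation above the mean over all tested compounds plus 3 SD (cut at about 30% in these data); inactive = the rest.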 Shown is part of a subset that was picked to be rich in actives.
These compounds were tested against Troponin I, cardiac muscle (Homo sapiens) + Troponin T, cardiac muscle (Homo sapiens) + Troponin C, slow skeletal and cardiac muscles (Homo sapiens) (UniProt P19429+P45379+P63316) (assay: cardiac RTF calcium sensitivity activators, primary screen, biochemical, IANBD-TnC fluorescence, EC20 calcium (AID 493008;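 note: rise in fluorescence read as greater calcium sensitivity of cardiac thin filaments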)). Conditions: IANBD-labeled TnC RTF fluorescence at EC20 calcium; at 7.2 µM; stronger effect = higher value; 0% EC20 calcium, 100% full calcium.

Row | SMILES | activation
1 | Cc1cccc(NC(=O)CSc2nc3c(c(=O)[nH]2)CCC3)c1C | 5.1% (inactive)
2 | CCCC1OC23CCCCC2C(C#N)(C#N)C1(C#N)C(=N)O3 (configuration not stated) | 35% (active)
3 | O=C(NC1=CC(=O)c2ccccc2C1=O)c1ccccc1 | -2.47% (inactive)
4 | O=S(=O)(c1cccc(-c2cn3ccccc3n2)c1)N1CCCC1 | -1.73% (inactive)
5 | CCCNCc1cc(OCC)c(OCC(=O)Nc2ccccc2)cc1Br | 4.49% (inactive)
6 | Cc1cccc(N=Nc2c(O)[nH]c3ccc(F)cc23)c1 | 31.3% (active)
7 | O=C(COC(=O)c1ccc(S(=O)(=O)Nc2ccccc2)cc1)NCC1CCCO1 (configuration not stated) | -3.25% (inactive)
8 | Cc1ccccc1-n1nc(SCC(=O)O)sc1=S | -0.8% (inactive)
9 | C=CCC[C@@H](Cc1ccc(F)cc1)C(=O)OC[C@H](Cc1c[nH]c2ccccc12)NC(=O)[C@@H](CC=C)CC(=O)N(CCO)Cc1ccccc1 | -0.54% (inactive)
10 | Cc1ccc(N(Cc2cc(=O)[nH]c3ccccc23)C(=O)CCl)cc1 | -2.09% (inactive)
11 | CCOC(=O)c1ccccc1CN1C(=O)c2ccccc2S1(=O)=O | 6.29% (inactive)
12 | O=S(=O)(NCCc1ccc(Cl)cc1)c1cccs1 | -0.86% (inactive)
13 | CCN1/C(=C\c2ccc3ccccc3[n+]2CC)Sc2cc(C)ccc21 | 38.1% (active)
14 | CC(C)OC(=O)C(C#N)c1nc2ccccc2nc1N1CCN(Cc2ccccc2)CC1 (configuration not stated) | -2.43% (inactive)
15 | Cc1ccc(/C=C2/SC(=S)N(CCC(=O)NCCCN3CCOCC3)C2=O)cc1 | 2.69% (inactive)
16 | Nc1ccc2nc3c(=O)[nH]c(=S)[nH]c3nc2c1 | 266% (active)
17 | O=C(CSc1ncnc2sccc12)N1CCN(C(=O)c2cccs2)CC1 | 0.04% (inactive)
18 | O=C(NC1CCCC1)C(c1ccco1)N(C(=O)c1csnn1)c1ccccc1 (configuration not stated) | -5.15% (inactive)
19 | CCOC(=O)N1CCC(c2cc(=O)n(-c3ccccc3)[nH]2)CC1 | 2.7% (inactive)
20 | CCCCCNC(=O)C1c2ccccc2Oc2ccccc21 | 4.69% (inactive)
21 | C[C@H](NC(=O)c1[nH]cnc1C(=O)Nc1nccs1)c1ccccc1 | -1.35% (inactive)
22 | O=C(CSc1nnc(C2CC2)n1Cc1ccccc1)Nc1cccnc1Cl | 1.37% (inactive)
23 | Cc1ccc(CNC(=O)c2ccc3c(c2)S(=O)(=O)c2ccccc2C3=O)cc1 | -0.11% (inactive)

Row | SMILES | activation
24 | CCN(CC)CCn1c2ccc(Cl)cc2c2nc(C)sc21 | 1.89% (inactive)
25 | COCCNC(=O)c1onc(CSc2cccc(C)c2)c1C(=O)O | 2.19% (inactive)
26 | O=C(c1cc2sccc2n1Cc1ccc(F)cc1)N1CCc2ccccc21 | -0.47% (inactive)
27 | COc1ccc(-c2onc3ccc(C(C)=O)cc23)cc1 | 42.2% (active)
28 | O=C(NC(Cc1c[nH]c2ccccc12)C(=O)N/N=C/c1ccc(Br)cc1)c1cccs1 (configuration not stated) | -5.25% (inactive)
29 | CCOC(=O)/C(C#N)=C/c1ccc(N2CCN(Cc3ccccc3)CC2)cc1 | 42.2% (active)
30 | O=C(CC12CC3CC(CC(C3)C1)C2)Nc1ccc2c(c1)COC2=O | -1.12% (inactive)
31 | CC1CCN(c2c(NCc3ccc(C(=O)NCc4ccccc4)cc3)c(=O)c2=O)CC1 | 13.9% (inactive)
32 | CCCN(CCC)S(=O)(=O)c1ccc(C(=O)N2CC3CCC(CC3)C2)cc1 | -0.05% (inactive)
33 | COc1cccc(NS(=O)(=O)c2ccc3[nH]cc(C(=O)NCCCOC(C)C)c(=O)c3c2)c1 | 1.55% (inactive)
34 | C/C(N)=C(/C#N)C(=O)COC(=O)C1=NN(c2ccccc2)C(=O)CC1 | 1.28% (inactive)
35 | O=c1cc(N2CCCCC2)c(-c2ccccc2)nn1Cc1cccc(F)c1 | -0.45% (inactive)
36 | CCOC(=O)/C=C/C(=O)OCC(=O)NC(c1ccccc1)c1ccccc1 | -0.28% (inactive)
37 | CCOC(=O)CC(NC(=O)C1c2ccccc2Oc2ccccc21)c1ccc(C)cc1 (configuration not stated) | 4.5% (inactive)
38 | CCCCNC(=O)C(C)N(CCN(C)C)C(=O)CCCCCN1C(=O)NC(c2ccc(Cl)cc2)C(C(=O)OCc2ccccc2)=C1C (configuration not stated) | -4% (inactive)
39 | CCOC(=O)c1ccc(N=C2SC(C(=O)NC)CC(=O)N2CCc2ccccc2)cc1 (configuration not stated) | 2.1% (inactive)
40 | NS(=O)(=O)c1ccc(NC(=O)COC(=O)c2c3c(nc4ccccc24)/C(=C\c2ccc4c(c2)OCO4)CCC3)cc1 | 4.91% (inactive)
41 | Cc1ccc(C2=CSC3=NS(=O)(=O)CCN23)cc1C | 13.6% (inactive)
42 | C/C(=C/c1ccccc1)C(=O)N1CCN(c2ccccc2)CC1 | 9.01% (inactive)
43 | COc1ccc(OC)c(Cc2cnc3nc(N)nc(N)c3c2C)c1 | 0.81% (inactive)
44 | N#C/C(=C\C1=C(N2CCOCC2)C(=C\c2ccccc2)/CC1)C(=O)Nc1ccccc1F | 11.9% (inactive)
45 | Brc1ccc(C2=CC(c3ccco3)n3ncnc3N2)cc1 (configuration not stated) | 245% (active)
46 | OCC[C@H]1C[C@@H](O)[C@H](O)[C@]2(OCCCc3ccccc32)O1 | 2.9% (inactive)

Row | SMILES | activation
47 | CN(C)C(CNC(=O)c1ccc(S(=O)(=O)NCc2ccco2)cc1)c1ccccc1 (configuration not stated) | -0.95% (inactive)
48 | O=C(C[n+]1cc(Br)cc2ccccc21)c1ccc(F)cc1 | -1.35% (inactive)
49 | CN1CCNC(=O)C1CC(=O)NCCC1=CCCCC1 (configuration not stated) | 9.88% (inactive)
50 | CCOC(=O)C1=C(C)NC2=C(C(=O)CC(C)(C)C2)C1c1ccsc1 (configuration not stated) | 8.26% (inactive)
51 | CCCC(O)(CCC)C(=O)NN(C(=O)CCl)c1cccc(C)c1 | -2.77% (inactive)
52 | CCn1cc(C(=O)N[C@@H](C)C(=O)NCCO)c(=O)c2cc3c(cc21)OCO3 | 0.57% (inactive)
53 | CCn1cc(C(=O)N2CC=C(c3ccccc3)CC2)c(=O)c2ccc(C)nc21 | -3.54% (inactive)
54 | Oc1ccc2ccc3cccc[n+]3c2c1 | 720% (active)
55 | COc1ccc(C(=O)COC(=O)C(O)c2ccccc2)c(OC)c1 (configuration not stated) | 3.19% (inactive)
56 | COC(=O)C[n+]1cccc2ccccc21 | 58.3% (active)
57 | CC1=C(C(N)=O)C(c2ccc(Br)cc2)n2ncnc2N1 (configuration not stated) | -0.09% (inactive)
58 | O=C(COC(=O)c1ccncc1)Nc1ccc2c(c1)OCO2 | -5.52% (inactive)
59 | COc1ccccc1C(=O)Nc1nc2nc(-c3ccccc3)cc(=O)n2[nH]1 | 5.39% (inactive)
60 | Cc1ccccc1OCCC(=O)OCC(=O)NC(C)c1ccccc1 (configuration not stated) | 1.21% (inactive)
61 | N#C/C(=C\c1ccc(N2CCOCC2)o1)C(=O)N1CCOCC1 | 114% (active)
62 | C=CCNc1nnc(C)c2ccccc12 | 6.46% (inactive)
63 | CCCc1cc(=O)[nH]c(SCC(=O)Nc2ccc(S(=O)(=O)N3CCCC3)cc2)n1 | -0.74% (inactive)
64 | OC1CCCN(c2ncnc3c2nnn3Cc2c(F)cccc2Cl)C1 (configuration not stated) | 6.74% (inactive)
65 | O=S(=O)(Nc1cccc(Oc2ccc(Cl)cc2)n1)c1ccc(F)cc1 | -5.16% (inactive)
66 | S=C(Nc1ccc2c(c1)OCO2)N1CCCC1 | 8.04% (inactive)
67 | Cc1[nH]c(N)nc(=S)c1CCCNc1ccccc1 | -2.1% (inactive)
68 | CC1CCCN(CC(O)COc2ccc3c(c2)OCO3)C1 (configuration not stated) | -0.7% (inactive)
69 | COc1ccc(CNCCCO)cc1OC | 2.52% (inactive)

Row | SMILES | activation
70 | Cc1ccc(CN2CCN(Cc3ccc4ncccc4c3)CC2CCO)cc1 (configuration not stated) | 0.85% (inactive)
71 | Cc1ccc2oc(=O)ccc2c1 | -3.77% (inactive)
72 | COCc1cc(=O)[nH]c2cc(NC(=O)C(F)(F)F)c(C)cc12 | -3.59% (inactive)
73 | N#Cc1c(NCCO)ccc([N+](=O)[O-])c1NCCO | -0.27% (inactive)
74 | O=C(Cn1cnc2ccccc21)Nc1ccccc1-c1ccccc1 | -3.39% (inactive)
75 | CCN1CC=C2C(C#N)=C(N)C(C#N)(C#N)[C@H](c3ccoc3)[C@H]2C1 | 62% (active)
76 | CCCc1ccc(OCC(O)CN2CCN(CCO)CC2)cc1 (configuration not stated) | -4.14% (inactive)
77 | COc1ccccc1-n1nnnc1S(=O)(=O)Cc1ccc(Cl)cc1 | -4.59% (inactive)
78 | CSC1=NCCN1C(=O)Cc1cccc2ccccc12 | -2.5% (inactive)
79 | COc1ccc(/C=C/C(=O)OCC(=O)NC2CCCCCC2)cc1OC | -4.52% (inactive)
80 | CCOc1nc(OCC)nc(-n2cc(-c3ccccc3)nn2)n1 | -0.01% (inactive)
81 | Cc1ccc2[nH]c(=O)c(-c3nc4c(C)cccn4c3NCc3ccco3)cc2c1 | -3.25% (inactive)
82 | CCOc1ccc(-n2cnnn2)cc1S(=O)(=O)N1CCC(C)CC1C (configuration not stated) | -1.75% (inactive)
83 | CCN(CC)c1ccc2oc(=O)c(C)nc2c1 | 59.9% (active)
84 | N#C/C=C(/c1ccc(F)cc1)N1CCOCC1 | 0.45% (inactive)
85 | CCCCC(CC)CNCc1cccn1CCN1CCOCC1 (configuration not stated) | -0.42% (inactive)
86 | CC(=O)c1cc2c(cc1NC(=O)Cn1nc(-c3ccc(F)cc3)ccc1=O)OCO2 | 1.13% (inactive)
87 | C=CCOc1ccc(/C=C2\SC(=S)N(CCC(=O)O)C2=O)cc1 | 1.79% (inactive)
88 | O=C(CSc1ncccn1)N1CCCC1 | 4.22% (inactive)
89 | CCN(CC)c1ccc(C(=O)Nn2c(C)nc3ccccc3c2=O)cc1 | 8.65% (inactive)
90 | Cc1ccc(CNC(=O)c2cccc3c2C(=O)c2ccc(N4CCC(C)CC4)cc2S3(=O)=O)cc1 | 100% (active)
91 | Cc1ccccc1NC(=O)c1ccc(COc2ccc3c(C)cc(=O)oc3c2)cc1 | 1.18% (inactive)
92 | COc1ccc(C(=O)Oc2ccc(-c3nnco3)cc2)cc1S(=O)(=O)N1CCOCC1 | 5.67% (inactive)

— PubChem BioAssay AID493008 (The Scripps Research Institute Molecular Screening Center, 2010)
